The nature of test [1]: compounds binding Alexa647 anti-His antibody – biochemical, small-molecule microarray, 635 nm fluorescence, artefact control for SMM control protein annotation, primary screen (AID 1128).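 Also: score merges feature fluorescence with signal-to-noise for each printed compound spot.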 As to conditions: higher = more signal.
In test [2] the test system is Human papillomavirus type 1a E7 protein (residues 1-88). The experiment in a line: HPV1a E7 small-molecule binders, primary screen, biochemical, small-molecule microarray, residues 1-88, 635 nm (AID 1129). As to conditions: small-molecule microarray binding, fluorescence 635 nm; higher = more signal.
Test [3] addresses Focal adhesion kinase 1 (Homo sapiens) (UniProt Q05397). Description: PTK2 protein binding on printed compound slides – biochemical, small-molecule microarray, 635/667 nm fluorescence, BSA, DTT, primary screen (AID 1130).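 Also: composite of spot emission at 667 nm and signal to noise over triplicate slides.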 As to conditions: 635 nm fluorescence, higher = more signal.
The test system of test [4] is Fibrinogen (Alexa647-labelled). The experiment in a line: Alexa647-fibrinogen binding to printed small molecules – biochemical, small-molecule microarray, 635/667 nm fluorescence, artefact control for SMM control-protein annotation, profiling panel (AID 1131).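 Also: z-score merges 667 nm fluorescence with per-spot signal-to-noise over triplicate slides.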 As to conditions: fibrinogen-A647 binding fluorescence, higher = more signal.
Test [5] has as its target Follistatin (Homo sapiens) (UniProt P19883). Description: FST protein binding to printed compounds – biochemical, small-molecule microarray, 635/667 nm fluorescence, primary screen (AID 1132). Particulars: 635 nm fluorescence, higher = more signal.
Test [6] has as its target Fibroblast growth factor 2 (Homo sapiens) (UniProt P09038). Description: basic fibroblast growth factor binding to printed compounds – biochemical, small-molecule microarray, 635/667 nm fluorescence, primary screen (AID 1133). As to conditions: FGF2, fluorescence 635/667, higher = more signal.
Test [7] can be described thus: JC-1 mitochondrial potential readout, lung cancer cells – cell-based, A549, JC-1 fluorescence, basal, 24 h, 100 nL, profiling panel (AID 1138).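 Also: A549 lung adenocarcinoma cells under basal conditions with no added stimulus; test concentration not given here.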 As to conditions: higher = more signal.
In a further test the test system is Lefty1. Description: Lefty1 protein binding to printed compounds – biochemical, small-molecule microarray, 635/667 nm fluorescence, primary screen (AID 1139). Particulars: fluorescence 635/667, higher = more signal.
Test [8] relates to wheat germ agglutinin (Triticum aestivum), Alexa647-labelled. The experiment in a line: Alexa647-WGA lectin binding to printed small molecules – biochemical, small-molecule microarray, 635/667 nm fluorescence, artefact control for SMM control-protein annotation, profiling panel (AID 1140).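 Also: score merges 667 nm feature emission with signal to noise over triplicate slides.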 Particulars: WGA-A647 binding, 635 nm fluorescence, higher = more signal.
Test [9] addresses Luciferin 4-monooxygenase (Photinus pyralis) (UniProt P08659). The experiment in a line: inhibition of purified Photinus pyralis luciferase – biochemical, luminescence, purified enzyme, 2006 set, primary screen (AID 1141).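 Also: cell-free assay with purified firefly luciferase at 100 ng per well in PBS; test concentration not given here.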 As to conditions: purified firefly luciferase, SteadyGlo luminescence, 30 min; higher = more signal, called active from +8 up or from −8 down.

Active and inactive are the calls of the source.

Luciferin 4-monooxygenase (Photinus pyralis), sequence (P08659 whole entry, looked up): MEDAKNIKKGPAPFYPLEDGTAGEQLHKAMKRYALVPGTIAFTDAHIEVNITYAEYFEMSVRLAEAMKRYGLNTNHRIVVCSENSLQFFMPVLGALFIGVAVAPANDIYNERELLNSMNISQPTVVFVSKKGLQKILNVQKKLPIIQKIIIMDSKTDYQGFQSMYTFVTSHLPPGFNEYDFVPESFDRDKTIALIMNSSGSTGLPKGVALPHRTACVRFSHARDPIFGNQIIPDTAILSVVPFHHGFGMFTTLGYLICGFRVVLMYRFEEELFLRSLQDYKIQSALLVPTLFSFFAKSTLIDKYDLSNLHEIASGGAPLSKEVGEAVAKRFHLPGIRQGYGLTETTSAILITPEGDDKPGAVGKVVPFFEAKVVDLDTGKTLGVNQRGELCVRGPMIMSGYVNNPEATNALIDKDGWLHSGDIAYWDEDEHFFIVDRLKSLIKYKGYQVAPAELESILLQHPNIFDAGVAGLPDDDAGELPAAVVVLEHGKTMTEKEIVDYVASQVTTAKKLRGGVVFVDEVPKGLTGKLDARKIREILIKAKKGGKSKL
Fibroblast growth factor 2 (Homo sapiens), sequence (P09038 whole entry, looked up): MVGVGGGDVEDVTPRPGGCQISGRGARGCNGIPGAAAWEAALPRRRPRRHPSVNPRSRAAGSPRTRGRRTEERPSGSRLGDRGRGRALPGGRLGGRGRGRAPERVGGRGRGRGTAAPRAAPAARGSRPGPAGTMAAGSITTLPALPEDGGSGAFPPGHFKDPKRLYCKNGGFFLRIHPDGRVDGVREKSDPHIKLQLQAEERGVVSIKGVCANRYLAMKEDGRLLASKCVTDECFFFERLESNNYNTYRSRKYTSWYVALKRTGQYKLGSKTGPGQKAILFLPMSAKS
Focal adhesion kinase 1 (Homo sapiens), sequence (Q05397 whole entry, looked up): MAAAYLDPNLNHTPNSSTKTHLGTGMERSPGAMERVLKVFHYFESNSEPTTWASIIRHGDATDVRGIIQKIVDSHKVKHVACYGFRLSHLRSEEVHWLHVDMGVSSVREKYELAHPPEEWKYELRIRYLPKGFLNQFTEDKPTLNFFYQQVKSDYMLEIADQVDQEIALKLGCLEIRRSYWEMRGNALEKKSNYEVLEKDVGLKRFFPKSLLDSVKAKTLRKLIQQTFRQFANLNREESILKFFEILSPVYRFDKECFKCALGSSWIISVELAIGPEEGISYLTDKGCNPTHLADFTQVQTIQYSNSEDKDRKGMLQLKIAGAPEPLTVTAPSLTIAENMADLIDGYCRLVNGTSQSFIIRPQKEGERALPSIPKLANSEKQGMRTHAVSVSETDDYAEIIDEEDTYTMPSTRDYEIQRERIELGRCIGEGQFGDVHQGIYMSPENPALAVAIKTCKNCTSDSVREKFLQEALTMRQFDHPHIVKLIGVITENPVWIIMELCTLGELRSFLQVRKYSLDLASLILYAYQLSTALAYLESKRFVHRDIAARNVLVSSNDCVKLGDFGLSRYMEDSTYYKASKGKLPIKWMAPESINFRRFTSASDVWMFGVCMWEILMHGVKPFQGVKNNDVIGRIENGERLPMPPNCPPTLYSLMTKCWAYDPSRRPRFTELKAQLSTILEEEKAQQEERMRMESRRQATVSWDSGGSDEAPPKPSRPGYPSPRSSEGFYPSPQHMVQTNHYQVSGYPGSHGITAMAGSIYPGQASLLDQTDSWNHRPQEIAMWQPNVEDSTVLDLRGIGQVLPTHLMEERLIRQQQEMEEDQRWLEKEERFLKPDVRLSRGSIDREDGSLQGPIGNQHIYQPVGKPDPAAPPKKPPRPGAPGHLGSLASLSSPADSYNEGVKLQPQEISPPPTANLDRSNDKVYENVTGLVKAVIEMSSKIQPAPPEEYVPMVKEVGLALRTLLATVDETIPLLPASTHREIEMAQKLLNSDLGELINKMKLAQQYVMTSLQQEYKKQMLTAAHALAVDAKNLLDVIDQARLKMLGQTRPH
Follistatin (Homo sapiens), sequence (P19883 whole entry, looked up): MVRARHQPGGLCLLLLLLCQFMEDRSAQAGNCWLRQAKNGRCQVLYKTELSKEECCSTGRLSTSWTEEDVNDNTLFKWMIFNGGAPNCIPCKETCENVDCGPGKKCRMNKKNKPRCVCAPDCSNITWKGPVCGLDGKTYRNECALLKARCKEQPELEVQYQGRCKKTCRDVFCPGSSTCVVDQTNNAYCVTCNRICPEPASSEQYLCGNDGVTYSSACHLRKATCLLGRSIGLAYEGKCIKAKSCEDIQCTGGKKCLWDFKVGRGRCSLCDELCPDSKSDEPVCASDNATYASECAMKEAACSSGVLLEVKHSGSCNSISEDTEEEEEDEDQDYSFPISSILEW

As to `C=C(CCCC)/C(=C/C[C@H](OC(C)=O)c1cccc(OCCO)c1)c1cc(C(=O)OC)ccc1OC`, the composite z-score in test [1] is -0.799; in [2], -0.426; in [3], -0.325; in test [4] it was 0.33; in test [5] it was 0.0088; in test [6] it was 0.261. For the same molecule, the composite z-score is 0.283 with Lefty1 and 0.635 in test [8]. Besides, the z-score in test [7] was 3.6; in test [9] it was -1.64 (inactive).

Take `CC(C)CNC(=O)[C@@H]1c2ccccc2C(=O)N(C2Cc3ccccc3C2)[C@H]1c1ccc(CO)cc1`: the composite z-score in [1] was 0.245; in [2], 0.516; in [3], -0.587; in test [4], 0.182; in [5] it was 0.348; in [6], 0.579. Moreover, the figures for the composite z-score (in the test with Lefty1; in test [8]) were -0.499 and -0.19, respectively. Also, the figures for the z-score in [7] and in test [9] were 3.56 and -0.843 (inactive), respectively.

For the molecule `COCCOC(=O)N1C(=O)[C@@]2(c3cc(C#CC4(O)CCCCCC4)ccc31)[C@H](c1ccc(OCCO)cc1)N1[C@H](c3ccccc3)[C@H](c3ccccc3)OC(=O)[C@H]1[C@@H]2C(N)=O`, the composite z-score was 1.43 in [1]; 1.15 in test [2]; 0.528 in [3]; 0.892 in test [4]; 1.38 in test [5]; 1.55 in test [6]. In addition, the composite z-score was found to be 1.38 with Lefty1 and 0.613 in test [8]. For the same molecule, the results for the z-score in [7] and in test [9] were -1.27 and -0.608 (inactive), respectively.

Regarding `O=C(NCC(F)(F)F)[C@@H]1c2ccccc2C(=O)N(CC23CC4CC(CC(C4)C2)C3)[C@H]1c1ccc(CO)cc1`, the composite z-score is 1.08 in test [1]; 0.722 in [2]; 1.46 in test [3]; 0.378 in test [4]; 1.16 in test [5]; 1.15 in test [6]. The results for the composite z-score (in the test with Lefty1; in [8]) were 0.827 and 0.393, respectively. Moreover, the z-score in test [7] was 0.588; in test [9], 0.972 (inactive).

Regarding `COCCOC(=O)N1C(=O)[C@@]2(c3cc(C#CCNC(N)=O)ccc31)[C@H](C(=O)NC[C@H](O)c1ccccc1)[C@H]1C(=O)O[C@H](c3ccccc3)[C@H](c3ccccc3)N1[C@@H]2c1ccc(OCCO)cc1`, the composite z-score came to 0.991 in test [1]; 1.16 in [2]; 0.707 in test [3]; 0.884 in [4]; 1.18 in test [5]; 0.581 in [6]. The composite z-score in the test on Lefty1 was found to be 0.753; in test [8], 0.851. The values for the z-score in test [7] and in [9] were -0.71 and -0.496 (inactive), respectively.

For `COc1ccc(C#Cc2ccc3c(c2)[C@]2(C(=O)N3)[C@H](c3ccc(OCCO)cc3)N3[C@H](c4ccccc4)[C@H](c4ccccc4)OC(=O)[C@H]3[C@@H]2C(=O)O)cc1`, the composite z-score in [1] stood at 0.406; in test [2], 1.22; in test [3] it was 0.583; in [4], 0.771; in [5], 1.15; in [6], 0.485. The values for the composite z-score (in the test with Lefty1; in test [8]) were 1.63 and 0.416, respectively. Further, the values for the z-score in [7] and in test [9] were -2.54 and -4.63 (inactive), respectively.

Turning to `O=C1C2C=CC(C(O)c3ccc([N+](=O)[O-])cc3)N(Nc3ccccc3)C2C(=O)N1c1ccccc1` (stereo not given), the composite z-score in test [1] is 0.175; in test [2], 0.976; in [3] it was 1.38; in test [4], 1.02; in test [5], 0.544; in test [6], -0.239. Besides, the composite z-score in the test on Lefty1 was 0.27; in test [8], 0.611. Besides, the z-score in test [7] was -0.467; in test [9], -0.284 (inactive).

For `CO[C@H]1O[C@H](CO)[C@@H](OC(=O)Nc2ccc3c(c2)OCO3)[C@@H]2OC(=O)[C@@H](Cc3ccccc3)C/C=C/C[C@H](Cc3ccccc3)C(=O)O[C@@H]12`, the composite z-score came out at 2.53 in test [1]; 1.18 in test [2]; 0.458 in test [3]; 0.659 in [4]; 0.974 in test [5]; 0.684 in [6]. Besides, the composite z-score was found to be 0.433 in the test on Lefty1 and 0.214 in test [8]. The z-score in [7] is 2.76; in test [9], -1.01 (inactive).

`Cc1ccc(S[C@]2(C(=O)NCCCN(C)C)CC(=O)N(Cc3ccccc3Cl)[C@@H]2c2ccc(CO)cc2I)cc1`: the composite z-score is -0.704 in test [1]; -0.522 in test [2]; 0.404 in test [3]; -1.05 in [4]; -0.667 in [5]; -1.09 in [6]. Further, the composite z-score with Lefty1 was -0.767; in [8], 1.17. The z-score was 0.935 in test [7] and -0.543 (inactive) in test [9].

For the molecule `CN(C)CCCCNC(=O)[C@H]1C[C@H]2C(=O)NCC(=O)N2[C@H]1c1cccc(OCCO)c1`, the composite z-score in test [1] is 0.465; in test [2], -0.74; in test [3], -0.539; in [4], -1.59; in test [5], 0.991; in test [6] it was 0.817. Besides, the values for the composite z-score (in the test on Lefty1; in test [8]) were 0.748 and 0.169, respectively. Moreover, the z-score in test [7] was 0.411; in [9], 1.59 (inactive).

Consider `CN1C(=O)[C@]2(CCC(=O)OC(C)(C)C)N=C(c3ccc(OCCCO)cc3)O[C@@H]2c2ccccc21`, for which the composite z-score in test [1] worked out at 1.2; in [2], 1.23; in [3] it was 0.488; in test [4] it was 0.95; in test [5], 1.44; in test [6] it was 1.55. Further, the composite z-score with Lefty1 came out at 0.853; in test [8], 0.182. For the same molecule, the z-score in [7] was 1.85; in test [9] it was -2.79 (inactive).

For `COCCOC(=O)N1C(=O)[C@@]2(c3cc(C#Cc4ccc(OC)cc4)ccc31)[C@H](C(=O)N1CCCCCCC1)[C@H]1C(=O)O[C@H](c3ccccc3)[C@H](c3ccccc3)N1[C@@H]2c1ccccc1OCCO`, the composite z-score in test [1] was 0.32; in [2] it was 1.21; in [3] it was 0.628; in test [4], 0.495; in test [5], 1.49; in test [6], 1.54. Also, the results for the composite z-score (in the test on Lefty1; in test [8]) were 1.62 and 0.614, respectively. The z-score in test [7] is -0.864; in test [9], 0.197 (inactive).

Turning to `O=c1cccc(-c2ccccc2C(F)(F)F)o1`, the composite z-score in test [1] was -0.602; in [2], 0.389; in [3], -0.0583; in test [4] it was -2.29; in test [5], -0.547; in test [6], -0.661. Moreover, the results for the composite z-score (in the test on Lefty1; in test [8]) were -0.599 and -0.861, respectively. The z-score in test [7] is -0.074; in [9], 1.24 (inactive).

On to `C=CCC(OC(C)=O)[C@@H]1[C@@H](N(Cc2ccc(-c3cccc(C(F)(F)F)c3)o2)C(=O)Cc2ccc(F)cc2)c2cc(OCCCO)ccc2N1C(=O)c1ccc2ccccc2c1` (stereo not given in full), for which the composite z-score is -0.118 in [1]; -0.783 in test [2]; -0.192 in [3]; -1.67 in test [4]; 0.426 in test [5]; -0.451 in test [6]. For the same molecule, the composite z-score in the test on Lefty1 was 0.479; in test [8], -0.486. In addition, the results for the z-score in [7] and in [9] were 0.637 and 0.354 (inactive), respectively.

As to `COCCOC(=O)N1C(=O)[C@@]2(c3cc(C#CCCO)ccc31)[C@H](c1ccc(O)cc1)N1[C@H](c3ccccc3)[C@H](c3ccccc3)OC(=O)[C@H]1[C@@H]2C(=O)N1CCc2cc(OC)c(OC)cc2C1`, the composite z-score came to 0.432 in test [1]; 1.25 in [2]; 0.514 in test [3]; 0.81 in [4]; 1.36 in test [5]; 1.59 in [6]. The composite z-score in the test with Lefty1 amounted to 1.36; in [8], 1.03. The z-score in test [7] is 0.257; in test [9] it was 0.298 (inactive).

For `CCCCCCCCCCC(O)C1C=CC2C(=O)N(C)C(=O)C2N1N1CCCCC1` (stereo not given), the composite z-score was 0.373 in [1]; -0.768 in test [2]; 0.0399 in test [3]; -1.27 in [4]; -2.14 in test [5]; -1.02 in test [6]. Besides, the composite z-score with Lefty1 was -1.84; in test [8] it was -0.325. Further, the z-score is 0.44 in test [7] and -0.224 (inactive) in test [9].

The record behind these values is PubChem BioAssay.
